HepG2 viability = qHTS for Inhibitors of TGF-b: Cytotox Counterscreen; hit rate 0.76% among 410,000; HepG2 CAGA-GFP viability, ATP luminescence, 18 h; Potency, µM (titrated, usually from 46.1 µM), without a hit: at the top dose activity change, negative = cytotoxicity, actives largely listed as cytotoxic
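HepG2 CAGA-GFP cells (1000/well, DMEM with 1% FBS) received compound, then TGF-beta at 500 pg/mL final, and were incubated 18 hours at 37 degrees C. Viability was read by CellTiter-Glo luminescence. Media-only wells were set as complete cell-killing and DMSO as no toxicity.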
KB-3-1 tox = qHTS assay for MDR1-selective chemotherapeutics: Primary screen using the parental adenocarcinoma cell KB-3-1; KB-3-1 viability, CellTiter-Glo ATP luminescence, 72 h; Potency, µM (titrated, usually from 46.1 µM), hits mostly cytotoxic; hit rate 1.4% among 400,000; further: on the % scale 0 is the no-effect control and ±100 the full control effect; nearly all actives have a fitted effect of over 60% in size
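Viability of parental KB-3-1 cells, measured by CellTiter-Glo luminescence, followed a 72 h incubation at 37 °C with pinned compounds in phenol-red-free DMEM containing 10% FBS.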
TGFb inhibitor = qHTS for Inhibitors of TGF-b; HepG2 CAGA-GFP TGF-b/SMAD3 reporter, GFP fluorescence, 18 h; TGF-beta stimulated, 500 pg/mL final; Potency, µM (highest dose often 46.1 µM), inactives show at the highest dose activity, negative = inhibition, usual class: inhibitors; hit rate 1.2% among 410,000; AID 588855, 2011; further: on the % scale 0 is the no-effect control and ±100 the full control effect; nearly all actives have a fitted effect of over 65% in size
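Cell-based qHTS in HEPG2 carrying a CAGA-GFP Smad reporter; compounds added before 500 pg/mL final TGF-beta, 18 h incubation at 37 degrees C, GFP fluorescence quantified per cell by imaging cytometry.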
KB-V1 cytotox = qHTS assay for MDR1-selective chemotherapeutics: Primary screen using the drug-selected MDR subline cells KB-V1. KB-V1 MDR cells viability, CellTiter-Glo, 72 h. Potency, µM (highest dose often 46.1 µM), most hits filed as cytotoxic. hit rate 3.4% among 400,000. AID 1347076, 2019; further: on the % scale 0 is the no-effect control and ±100 the full control effect; nearly all actives have a fitted effect of over 60% in size
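qHTS viability screen in drug-selected KB-V1 MDR cells: 72 h compound treatment at 37 degrees C, ATP luminescence end point.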
S2 tox = Viability Counterscreen for Primary qHTS for Inhibitors of ATXN expression | Potency, µM (titrated, usually from 56.7 µM), most hits filed as cytotoxic | S2 cells (HEK-293 line with an ATXN2-luciferase reporter) viability, CellTiter-Fluor protease fluorescence, 24 h | hit rate 0.49% among 400,000; further: nearly all actives have a fitted effect of over 40% in size
ATXN2 expr inh = Primary qHTS for Inhibitors of ATXN expression; HEK-293 ATXN2-luciferase reporter, luminescence, 24 h; Potency, µM (series often up to 57 µM), for inactives: at the top dose activity change, negative = inhibition, actives largely listed as inhibitors; hit rate 0.72% among 360,000; AID 1745845, 2022; further: on the % scale 0 is the no-effect control and ±100 the full control effect; nearly all actives have a fitted effect of over 55% in size
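qHTS (up to 57 uM final) was run with 24 h compound exposure of reporter cells at 37 °C. Each well was multiplexed: SteadyGlo luminescence measured ATXN2-luciferase expression after a fluorogenic Gly-Phe-AFC viability readout (25 uM final).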
Active calls of the source: *; i = inactive; u = inconclusive; x = no result given; ! = a repeat was not active; [ ] = remark or other dose. Compounds with a hit are over-represented: about 5.9% of the library has one in this group of screens. The call rests on the fitted dose curve; in most records, active means well fitted curve in the direction sought with a large enough effect; inconclusive means small, poorly fitted or top-dose-only effect, or another doubt; inactive means no such curve, though single readings can be large; an effect the other way counts as inactive or inconclusive. Potency means the concentration at half of the fitted maximal effect.

SMILES	HepG2 viability	KB-3-1 tox	TGFb inhibitor	KB-V1 cytotox	S2 tox	ATXN2 expr inh
CN[C@H]1CCc2cc(OC)c(OC)c(OC)c2-c2ccc(N(C)CC(OC)OC)c(=O)cc21	-8.0%	2.59µM*	u	u	14.1µM*	x
N#CC(C#N)=C1SC(=Nc2ccccc2)C(=Nc2ccccc2)N1c1ccccc1	10.9%	20.6µM*	-3.5%	u	26.7µM*	26.7µM*
CCCCCCCCOC(=O)c1c(CSC(=N)N)n(C)c2cc(Br)c(OC(C)=O)cc12	11.2µM*	i	u	u	31.6µM*	x
Cc1cc2c(cc1C)N[C@]1(C[C@H]3CCCC(=O)N4CC[C@@H](C1)[C@@H]34)C(=NC(C)(C)CC(C)(C)C)N2	10µM*!	u	u	20.6µM*!	u	-16.0%
Nc1nc(-c2ccccc2)nc2sc3c(c12)CCCC3	-30.3%	i	u	23.1µM*	i	173.3%
O=C(c1cccc(S(=O)(=O)N2CCc3ccccc3C2)c1)N1CCN(c2ccc(O)cc2)CC1	-33.1%	u	-24.1%	13µM*	i	-32.3%
COc1ccccc1-c1ccnc(-n2ncc(C(=O)NCc3cccnc3)c2C)n1	x	x	x	x	i	x
COc1cc(C(=O)OCC(=O)N2c3ccccc3NC(=O)C2(C)C)ccc1OCC(C)C	-22.2%	i	-31.0%	20.6µM*	i	-15.8%
CCOC(=O)C1=C(C)NC(C)=C(C(=O)OCC)C1c1cc2ccc(C)cc2[nH]c1=O	-7.9%	6.51µM*	0.0%	i	i	-5.0%
O=c1[nH]c(N/N=C/c2ccccc2Br)nnc1-c1ccccc1	-40.6%	i	-20.0%	i	u	1.6%
COc1ccc(NC(=O)CN(C)CC(=O)c2c(C)[nH]c3ccccc23)cc1	3.4%	i	5.3%	7.31µM*	i	-9.8%
O=C(COc1ccccc1)NCC(=O)NC1CCCCC1	6.8%	i	-4.8%	i	i	-4.4%
CCN(CC)CCN(C(=O)/C=C/c1cccs1)c1nc2ccc(F)cc2s1	-40.2%	i	u	i	i	x
CN(C)/C=C\C(=C/C(=O)C(F)(F)F)Nc1ccccc1Oc1ccccc1	-19.3%	u	u	i	i	-22.6%
CCOC(=O)c1c(NC(=O)CSc2nnc(CNC(=O)c3ccco3)n2C)sc2c1CCC2	-13.7%	i	-1.3%	20.6µM*	i	-5.4%
CCCn1c(NC(=O)c2ccccc2)nc2ccccc21	-3.6%	u	u	14.6µM*	i	7.1%
COc1ccc(C(CCNCc2ccc(N(C)C)cc2)c2ccccc2OC)cc1 (stereo not given)	-48.4%	i	u	u	i	u
O=C(c1[nH]ncc1-c1ccccc1)C1CO1 (stereo not given)	12.6µM*	i	-14.1%	i	i	0.8%
c1ccc(-c2nnc(-c3ccco3)n2-c2ccccc2)cc1	-4.1%	i	-19.0%	18.4µM*	i	7.1%
Brc1ccc(OCc2nc(-c3ccccn3)n[nH]2)cc1	-22.8%	i	-18.8%	i	i	-10.1%
CCS(=O)(=O)N1Cc2cc(C(=O)N(C)C)nc(-c3cccc(-c4ccc(F)cc4)c3)c2[C@H]1CCO	x	i	x	i	i	-14.6%
Cn1c(CSc2nc3ccc(Br)cc3[nH]2)nc2ccccc21	1.2%	i	-13.2%	i	i	-11.6%
O=C1c2ccccc2C(=O)C1c1ccc2ccccc2n1	-15.5%	i	42.9%	2.59µM*!	i	u
Cc1noc(C)c1CC(=O)N1CCOc2c(cc(-c3nc4ccccc4s3)cc2OC2CCOC2)C1 (stereo not given)	x	x	x	x	i	x
COc1ccccc1NC(=O)c1nc(SCc2ccc(F)cc2)ncc1Cl	-16.2%	x	-1.0%	x	x	x

Compound activity deposited in PubChem by National Center for Advancing Translational Sciences (NCATS).
